Records with an inconclusive call do not appear. Active and inactive are the calls of the source. The calls were made as follows: active = hit-call score of the fitted dose curve at least 0.9, where 1 is the maximum; inconclusive = response in the unintended direction; inactive = score below 0.9.
How the values were obtained:
[1] = target: Luciferin 4-monooxygenase (Photinus pyralis) (UniProt P08659); experiment: CCTE_Simmons_QuantiLum_inhib_2: CCTE's Firefly Luciferase Inhibition Assay, Simmons Lab (AID 2283767);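 as to AC50: potency for inhibitors that lower luciferase luminescence relative to DMSO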
Outline: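 Eight test concentrations, 5 nM up to 87.5 uM final, preincubated 30min at 37C in the dark with purified luciferase (0.5% DMSO final). Detection reagent (150uM D-luciferin, 147uM dATP, 75uM CoA, pH 7.8) injected per well before kinetic luminescence read; three replicates.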

[2] = system: chicken Androgen Receptor (AR), gene 422165; experiment: ATG_chAR_XSP1: Attagene TRANS-FACTORIAL Multi-Species (XSP1) HepG2 Assay for chicken Androgen Receptor (AR) (AID 2283768)
Outline: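 Reporter mRNA read by RT-PCR with fluorescent labelling and capillary electrophoresis 24 h after chemical dosing of transiently transfected HepG2 cells. Chicken AR-Gal4 chimera, partially stimulated with 3 nM 6-alpha-fluorotestosterone; activity fitted upward relative to DMSO.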

[3] = system: frog Androgen Receptor (AR), gene 399456; experiment: ATG_frAR_XSP1: Attagene TRANS-FACTORIAL Multi-Species (XSP1) HepG2 Assay for frog Androgen Receptor (AR) (AID 2283770)
Description: ATG_XSP1_multi-species_TRANS is a cell-based, multiplexed assay created by modifying the existing Attagene TRANS-FACTORIAL system to include a panel of nuclear receptors from some or all the following species: human (Homo sapiens), mouse (Mus musculus), frog (Xenopus laevis), zebrafish (Danio rerio), chicken (Gallus gallus), and turtle (Chrysemys picta). The ECOTOX-FACTORIAL format uses HepG2, a human liver cell line, with measurements taken at 24 hours after chemical dosing in a 24-well plate. Xsp1 included 3 nM 6-alpha-fluorotestosterone to partially stimulate the androgen receptor.ATG_frAR_XSP1 is one of 29 assay components measured or calculated from the ATG_XSP1_multi-species_TRANS assay. It is designed to make measurements of mRNA induction, a form of inducible reporter, as detected with fluorescence intensity signals by Reverse transcription polymerase chain reaction (RT-PCR) and Capillary electrophoresis technology.The assay endpoint ATG_frAR_XSP1 was analyzed in the positive analysis fitting direction relative to DMSO as the negative control and baseline of activity. […] Furthermore, this assay endpoint can be referred to as a primary readout, because this assay has produced multiple assay endpoints where this one serves a reporter gene function. […]

[4] = target: zebrafish Estrogen Receptor (ESR1), esr1 (gene 259252) (UniProt P57717); experiment: ATG_zfER1_XSP1: Attagene TRANS-FACTORIAL Multi-Species (XSP1) HepG2 Assay for zebrafish Estrogen Receptor (ESR1) (AID 2283772)
Outline: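 HepG2 cells were transiently transfected with multiplexed GAL4-UAS reporter units driven by chimeric NR-GAL4 proteins, dosed for 24 h with 3 nM 6-alpha-fluorotestosterone present, and reporter mRNA quantified by RT-PCR and capillary electrophoresis versus DMSO.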

[5] = system: zebrafish Estrogen Receptor (ESR2B), gene 317733; experiment: ATG_zfER2b_XSP1: Attagene TRANS-FACTORIAL Multi-Species (XSP1) HepG2 Assay for zebrafish Estrogen Receptor (ESR2B) (AID 2283773)
Outline: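 Medium contained 3 nM 6-alpha-fluorotestosterone. Reporter mRNA induction by exogenous zebrafish ER2b-Gal4 chimera was read 24 h post-dose in transiently transfected HepG2 cells, using RT-PCR, fluorescent labelling, HpaI digestion and capillary electrophoresis.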

[6] = system: frog Estrogen Receptor (ESR2), gene 100174814; experiment: ATG_frER2_XSP1: Attagene TRANS-FACTORIAL Multi-Species (XSP1) HepG2 Assay for frog Estrogen Receptor (ESR2) (AID 2283774)
Outline: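 Reporter mRNA from a multiplexed TRANS system, measured by RT-PCR with fluorescent labelling and capillary electrophoresis, 24 hours after chemical exposure. Human HepG2 liver cells carried exogenous frog ER-Gal4 chimera; medium included 3 nM 6-alpha-fluorotestosterone; increases versus DMSO analysed.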

[7] = ACEA_AR_antagonist_AUC_viability: ACEA Biosciences xCELLigence Real-Time Cell Analysis on Androgen Receptor Antagonism for Viability (AID 2283776);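 also: 22Rv1 human prostate cancer cells growing on impedance electrode plates; area under impedance growth curve at 80 h after dosing as viability; hits lower the growth signal relative to DMSO meaning cytotoxicity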
Outline: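 Real-time electrical impedance tracks 22Rv1 proliferation after continuous compound exposure (top 100 uM final, 1:4 steps, 8 concentrations). The 80 h area-under-curve serves as the cytotoxicity readout relative to DMSO.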

[8] = system: frog Estrogen Receptor (ESR1), gene 398734; experiment: ATG_frER1_XSP1: Attagene TRANS-FACTORIAL Multi-Species (XSP1) HepG2 Assay for frog Estrogen Receptor (ESR1) (AID 2283777)
Outline: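 HepG2 cells transiently transfected with GAL4-UAS reporter units and frog ER–Gal4 chimera were dosed for 24 h with 3 nM 6-alpha-fluorotestosterone present. Reporter mRNA was measured by RT-PCR and capillary electrophoresis; gain of signal fitted versus DMSO.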

[9] = system: zebrafish Estrogen Receptor (ESR2A), gene 317734; experiment: ATG_zfER2a_XSP1: Attagene TRANS-FACTORIAL Multi-Species (XSP1) HepG2 Assay for zebrafish Estrogen Receptor (ESR2A) (AID 2283778)
Outline: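 Reporter transcripts were quantified by RT-PCR, 6-FAM labelling, HpaI digestion and capillary electrophoresis after 24 h dosing. The cells were HepG2 transiently carrying a zebrafish ER2a–Gal4 construct plus multiplexed UAS reporters; medium contained 3 nM 6-alpha-fluorotestosterone.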

[10] = target: chicken Estrogen Receptor (ESR1), ESR1 (gene 396099) (UniProt P06212); experiment: ATG_chERa_XSP1: Attagene TRANS-FACTORIAL Multi-Species (XSP1) HepG2 Assay for chicken Estrogen Receptor (ESR1) (AID 2283779)
Outline: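 Trans-activation of an exogenous chicken ERα–Gal4 chimera read as reporter transcript (RT-PCR, fluorescent labeling, capillary electrophoresis) after 24 h compound exposure of transfected HepG2; medium held 3 nM 6-alpha-fluorotestosterone. Positive-direction fit against DMSO.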

[11] = target: Estrogen receptor (Homo sapiens) (UniProt P03372); experiment: ATG_hERa_XSP1: Attagene TRANS-FACTORIAL Multi-Species (XSP1) HepG2 Assay for human Estrogen Receptor (ESR1) (AID 2283780)
Outline: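 Reporter transcripts from multiplexed GAL4-UAS units driven by NR-Gal4 chimeras in transiently transfected HepG2 were measured by RT-PCR with capillary electrophoresis 24 h post-dose, with 3 nM 6-alpha-fluorotestosterone present; gain-of-signal relative to DMSO.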

[12] = system: turtle Estrogen Receptor (ESR1), gene 101933533; experiment: ATG_trERa_XSP1: Attagene TRANS-FACTORIAL Multi-Species (XSP1) HepG2 Assay for turtle Estrogen Receptor (ESR1) (AID 2283781)
Outline: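 Transactivation measured 24 h post-dose as reporter mRNA (RT-PCR, fluorescent capillary electrophoresis) from an NR-Gal4 turtle ER construct in HepG2. Medium included 3 nM 6-alpha-fluorotestosterone; increase over DMSO fitted.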

AR (gene 367) = AR (gene 367) (UniProt P10275); experiment: ACEA_AR_agonist_80hr: ACEA Biosciences xCELLigence Real-Time Cell Analysis on Androgen Receptor Agonism for Proliferation (AID 2283783);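 also: hits increase impedance growth signal above DMSO baseline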
Outline: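 Eight concentrations, 1:4 serial dilution from a 100 uM final top, in biological duplicate. Impedance-based real-time growth of 22Rv1 cells after overnight baseline, recorded hourly and read at 80 hours. Controls: testosterone, MG132, assay media.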

[13] = STM_H9_NormalizedViability: Cytotoxicity Assessment at 120 hours in the Stemina devTOX quickPredict H9 human embryonic stem cell (hESC)-based Assay (AID 2283784)
Outline: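 Viability endpoint: background-corrected CellTiter-Fluor RFU expressed relative to the 0.1% DMSO mean on each plate. Undifferentiated H9 cells were treated with daily re-dosing and media change, and loss of signal was fitted.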

[14] = system: turtle Androgen Receptor (AR), gene 101947425; experiment: ATG_trAR_XSP1: Attagene TRANS-FACTORIAL Multi-Species (XSP1) HepG2 Assay for turtle Androgen Receptor (AR) (AID 2283786)
Outline: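 Partial androgen stimulation is provided by 3 nM 6-alpha-fluorotestosterone in a multi-species trans-factorial panel expressing a turtle AR–GAL4 fusion in HepG2. After 24 h, reporter mRNA is measured by RT-PCR and capillary electrophoresis and fitted upward against DMSO.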

[15] = ACEA_AR_agonist_AUC_viability: ACEA Biosciences xCELLigence Real-Time Cell Analysis on Androgen Receptor Agonism for Viability (AID 2283775);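 as to AC50: viability read 80 hours after compound addition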
Outline: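 22Rv1 cells; impedance growth kinetics; 8-pt 1:4 dilutions from 100 uM top final, ≤0.5% DMSO; n = 2; 80 h read; AUC viability, loss-of-signal vs DMSO.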

[16] = system: zebrafish Androgen Receptor (AR), gene 100005148; experiment: ATG_zfAR_XSP1: Attagene TRANS-FACTORIAL Multi-Species (XSP1) HepG2 Assay for zebrafish Androgen Receptor (AR) (AID 2283771)
Outline: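 Gain-of-signal versus DMSO was measured as reporter transcripts quantified by RT-PCR, fluorescent labelling and capillary electrophoresis after 24 h chemical exposure. The cells were HepG2 expressing a chimeric zebrafish AR-GAL4, co-stimulated with 3 nM 6-alpha-fluorotestosterone.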

[17] = ArunA_NOG_BranchPointsPerNeurite: ArunA Biomedical's Neurite Outgrowth (NOG) Assay for Branch Points Per Neurite (AID 2283759)
Outline: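 Automated image analysis traced neurites (processes >10 um) from valid cell bodies after Hoechst and βIII-tubulin staining. hNN cells from H9 embryonic stem cells, 48 h exposure. Fitted bidirectionally against DMSO.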

Measured: AC50

Chain of chicken Estrogen Receptor (ESR1), ESR1 (gene 396099) (P06212 whole entry, looked up, the tested form may be a part): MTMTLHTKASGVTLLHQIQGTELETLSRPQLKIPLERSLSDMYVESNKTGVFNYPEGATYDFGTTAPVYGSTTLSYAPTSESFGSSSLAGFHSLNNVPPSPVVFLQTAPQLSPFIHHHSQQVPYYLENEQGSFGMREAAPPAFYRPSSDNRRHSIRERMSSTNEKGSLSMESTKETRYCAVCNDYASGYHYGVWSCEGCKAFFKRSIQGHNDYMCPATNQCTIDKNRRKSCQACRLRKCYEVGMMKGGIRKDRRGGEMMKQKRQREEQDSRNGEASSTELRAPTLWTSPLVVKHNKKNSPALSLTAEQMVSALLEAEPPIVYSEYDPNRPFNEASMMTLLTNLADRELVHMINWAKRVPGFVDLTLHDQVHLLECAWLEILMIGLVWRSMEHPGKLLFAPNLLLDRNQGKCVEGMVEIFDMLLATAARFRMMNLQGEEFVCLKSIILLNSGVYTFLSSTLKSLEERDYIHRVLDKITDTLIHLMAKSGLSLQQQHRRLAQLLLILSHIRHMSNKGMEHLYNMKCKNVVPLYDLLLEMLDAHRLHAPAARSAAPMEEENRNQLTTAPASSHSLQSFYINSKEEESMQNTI
Chain of Luciferin 4-monooxygenase (Photinus pyralis) (P08659 whole entry, looked up): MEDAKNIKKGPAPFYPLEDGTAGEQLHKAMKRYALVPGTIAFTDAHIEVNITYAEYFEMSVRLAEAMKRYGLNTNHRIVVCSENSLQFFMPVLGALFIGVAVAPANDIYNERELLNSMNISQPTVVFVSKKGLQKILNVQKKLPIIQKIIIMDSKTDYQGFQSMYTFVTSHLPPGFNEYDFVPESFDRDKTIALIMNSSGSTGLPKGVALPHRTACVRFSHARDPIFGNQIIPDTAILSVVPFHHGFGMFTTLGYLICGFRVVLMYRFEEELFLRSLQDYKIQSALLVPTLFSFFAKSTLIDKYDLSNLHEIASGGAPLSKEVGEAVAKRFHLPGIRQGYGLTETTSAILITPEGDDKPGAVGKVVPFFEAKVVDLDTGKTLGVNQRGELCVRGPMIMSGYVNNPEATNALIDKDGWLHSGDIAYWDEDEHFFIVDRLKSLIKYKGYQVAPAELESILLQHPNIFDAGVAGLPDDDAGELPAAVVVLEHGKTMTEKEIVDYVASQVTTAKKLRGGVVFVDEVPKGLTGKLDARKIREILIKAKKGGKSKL
Chain of AR (gene 367) (P10275 whole entry, looked up): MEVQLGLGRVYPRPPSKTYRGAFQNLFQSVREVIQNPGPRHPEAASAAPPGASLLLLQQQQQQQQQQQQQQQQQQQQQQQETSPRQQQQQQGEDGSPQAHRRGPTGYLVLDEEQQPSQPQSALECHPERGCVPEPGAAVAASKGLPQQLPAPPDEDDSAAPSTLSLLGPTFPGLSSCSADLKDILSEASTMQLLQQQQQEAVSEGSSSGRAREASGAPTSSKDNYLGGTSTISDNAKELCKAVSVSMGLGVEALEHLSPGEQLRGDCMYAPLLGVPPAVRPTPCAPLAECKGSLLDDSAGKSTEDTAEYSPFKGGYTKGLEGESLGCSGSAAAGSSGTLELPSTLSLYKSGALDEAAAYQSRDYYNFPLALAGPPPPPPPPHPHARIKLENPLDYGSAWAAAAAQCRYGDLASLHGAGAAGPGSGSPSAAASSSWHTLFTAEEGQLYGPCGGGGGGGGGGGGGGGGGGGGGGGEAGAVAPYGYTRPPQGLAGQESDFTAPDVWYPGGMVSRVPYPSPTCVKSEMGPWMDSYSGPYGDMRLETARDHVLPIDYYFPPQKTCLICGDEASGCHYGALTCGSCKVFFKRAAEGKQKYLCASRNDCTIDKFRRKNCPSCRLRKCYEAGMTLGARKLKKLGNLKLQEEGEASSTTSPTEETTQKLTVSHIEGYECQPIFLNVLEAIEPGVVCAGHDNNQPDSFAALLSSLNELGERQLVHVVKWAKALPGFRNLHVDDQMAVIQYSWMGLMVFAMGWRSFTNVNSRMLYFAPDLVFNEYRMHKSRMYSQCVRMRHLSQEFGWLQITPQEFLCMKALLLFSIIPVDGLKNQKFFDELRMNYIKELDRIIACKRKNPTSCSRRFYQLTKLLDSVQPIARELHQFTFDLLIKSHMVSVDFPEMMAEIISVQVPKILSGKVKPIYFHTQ
Chain of zebrafish Estrogen Receptor (ESR1), esr1 (gene 259252) (P57717 whole entry, looked up, the tested form may be a part): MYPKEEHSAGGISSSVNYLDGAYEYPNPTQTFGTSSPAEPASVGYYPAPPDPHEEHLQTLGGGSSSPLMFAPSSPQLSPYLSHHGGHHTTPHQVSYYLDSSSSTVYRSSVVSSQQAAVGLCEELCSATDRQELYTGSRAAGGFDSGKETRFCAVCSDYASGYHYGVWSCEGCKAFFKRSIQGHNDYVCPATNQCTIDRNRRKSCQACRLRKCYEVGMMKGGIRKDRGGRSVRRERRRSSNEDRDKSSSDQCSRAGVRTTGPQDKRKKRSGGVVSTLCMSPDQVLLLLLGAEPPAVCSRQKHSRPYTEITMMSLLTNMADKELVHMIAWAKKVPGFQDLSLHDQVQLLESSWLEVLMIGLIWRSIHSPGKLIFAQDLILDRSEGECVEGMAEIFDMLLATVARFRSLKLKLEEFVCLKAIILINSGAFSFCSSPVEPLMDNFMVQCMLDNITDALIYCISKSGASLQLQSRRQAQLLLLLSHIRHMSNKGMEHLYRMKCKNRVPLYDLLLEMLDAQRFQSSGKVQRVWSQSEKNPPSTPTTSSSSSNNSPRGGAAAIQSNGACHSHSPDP
Chain of Estrogen receptor (Homo sapiens) (P03372 whole entry, looked up, the tested form may be a part): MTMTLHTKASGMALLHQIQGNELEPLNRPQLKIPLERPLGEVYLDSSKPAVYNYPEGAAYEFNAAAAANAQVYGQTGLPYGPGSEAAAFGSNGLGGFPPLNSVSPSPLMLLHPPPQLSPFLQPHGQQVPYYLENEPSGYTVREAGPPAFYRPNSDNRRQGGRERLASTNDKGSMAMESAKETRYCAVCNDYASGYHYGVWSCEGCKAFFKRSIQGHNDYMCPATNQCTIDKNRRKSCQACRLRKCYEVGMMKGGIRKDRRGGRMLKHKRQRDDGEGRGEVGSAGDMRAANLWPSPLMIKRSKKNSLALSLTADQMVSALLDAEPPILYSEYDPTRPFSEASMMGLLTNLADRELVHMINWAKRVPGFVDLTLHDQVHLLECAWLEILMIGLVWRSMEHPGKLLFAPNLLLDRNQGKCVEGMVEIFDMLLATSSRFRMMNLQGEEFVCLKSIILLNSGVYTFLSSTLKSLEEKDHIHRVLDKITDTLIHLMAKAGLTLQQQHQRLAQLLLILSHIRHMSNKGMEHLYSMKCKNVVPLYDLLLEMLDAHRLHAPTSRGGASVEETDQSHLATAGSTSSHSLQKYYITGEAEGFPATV

O=C(c1ccc(O)cc1O)c1ccc(O)cc1O
active: [1] 47.2 µM | [2] 0.133 µM | [3] 2.75 µM | [4] 1.38 µM | [5] 0.94 µM | [6] 0.519 µM | [8] 0.544 µM | [9] 0.191 µM | [10] 3.09 µM | [11] 0.643 µM | [12] 1.08 µM | AR (gene 367) 0.187 µM | [13] 50 µM
inactive: [7] | [14]

CN(C)C(=O)Nc1ccc(Cl)c(Cl)c1
inactive: [1] | [15] | AR (gene 367) | [13]
active: [7] 50 µM

CCCCC(CC)CN1C(=O)C2C3C=CC(C3)C2C1=O (stereo not drawn)
active: [5] 27.4 µM | [6] 25.4 µM | [15] 81.6 µM | [7] 56.8 µM | [10] 0.306 µM | [11] 2.7 µM
inactive: [16] | [4] | [8] | [9]

CC(C)CCCCCCc1ccc(O)cc1
active: [4] 2.68 µM | [5] 0.571 µM | [6] 0.752 µM | [15] 10.7 µM | [7] 7.91 µM | [8] 0.189 µM | [10] 0.357 µM | [11] 0.507 µM | [12] 0.317 µM | [13] 81.2 µM
inactive: [17] | [1] | [9]

S=C([S-])NCCNC(=S)[S-].[Mn+2]
inactive: [1] | [13]

C=CCOC(Cn1ccnc1)c1ccc(Cl)cc1Cl (stereo not drawn)
active: [5] 20.5 µM | [6] 11.6 µM | [15] 66.4 µM | [7] 41.6 µM | [8] 3.63 µM | [10] 26.1 µM | [12] 26.7 µM
inactive: [16] | [4] | [9] | [13]

CCCN(CCC)c1c([N+](=O)[O-])cc(C(F)(F)F)c(N)c1[N+](=O)[O-]
active: [15] 14.9 µM | [7] 35 µM
inactive: [13]

O=C(O)C1(C(=O)Nc2ccc(Cl)cc2Cl)CC1
inactive: AR (gene 367) | [13]
active: [15] 50 µM | [7] 50 µM

— PubChem BioAssay (EPA / NIEHS)
